The values that follow come from article PMC7862700, “An all-to-all approach to the identification of sequence-specific readers for epigenetic DNA modifications on cytosine”.

Holding throughout (experiment): DAPPL (digital affinity profiling via proximity ligation, sequencing); 10 mM Tris-HCl pH 7.5, 50 mM NaCl, 1 mM DTT, 4% glycerol, room temperature, 30 min; GST-TFs on glutathione beads, 16-mer random dsDNA library, 0.1% formaldehyde crosslink after washing; high values mean tight binding
In one assay the target is T1, FEV (Homo sapiens, UniProt Q99581 1-238).
T1 sequence: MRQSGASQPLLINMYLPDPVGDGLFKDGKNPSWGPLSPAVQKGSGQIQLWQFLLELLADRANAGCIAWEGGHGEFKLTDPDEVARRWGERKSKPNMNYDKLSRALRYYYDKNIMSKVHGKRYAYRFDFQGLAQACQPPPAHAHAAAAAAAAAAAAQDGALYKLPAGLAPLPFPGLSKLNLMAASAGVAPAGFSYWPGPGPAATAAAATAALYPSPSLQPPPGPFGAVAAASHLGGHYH
As to conditions: protein: recombinant; tags: N-terminal GST; dsDNA, one strand shown. The method, boiled down:
(§1)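 A tag-only sample was pooled with DNA-barcoded human transcription factors that had been expressed in yeast as GST fusions and captured on glutathione beads. The pools were incubated for 30 min at room temperature with 200 nmole of a random double-stranded 16-mer DNA library in Tris/NaCl/DTT/glycerol buffer, then washed, crosslinked with 0.1% formaldehyde, proximity-ligated (BsaI/T4 ligase, 1 h, 37 °C), PCR-amplified and sequenced on an Illumina NextSeq500. Binding signal is each hexamer's read frequency for a factor divided by its frequency for the tag-only sample.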

The next assay deals with ETV5 (Homo sapiens, UniProt P41161 1-510). To be noted: protein: recombinant; tags: N-terminal GST; dsDNA, one strand shown. The essentials:
as §1

The next assay concerns the target HSF1 (Homo sapiens, UniProt Q00613 1-529). As to conditions: protein: recombinant; tags: N-terminal GST; chain copies: 3; dsDNA, one strand shown. The method, boiled down: as §1
For a further assay, the target named is T2, SPIC (Homo sapiens, UniProt Q8N5J4 1-248).
T2 sequence: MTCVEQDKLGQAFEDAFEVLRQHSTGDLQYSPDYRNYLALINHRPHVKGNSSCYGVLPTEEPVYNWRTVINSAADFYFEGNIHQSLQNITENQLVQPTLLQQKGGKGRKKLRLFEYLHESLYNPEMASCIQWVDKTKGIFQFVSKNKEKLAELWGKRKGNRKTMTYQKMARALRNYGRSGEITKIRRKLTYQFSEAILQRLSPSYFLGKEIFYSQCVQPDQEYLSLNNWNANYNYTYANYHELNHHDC
To be noted: protein: recombinant; tags: N-terminal GST; dsDNA, one strand shown. The method, boiled down:
as §1

The target of the next assay is ELF4 (Homo sapiens, UniProt Q99607 1-663). To be noted: protein: recombinant; tags: N-terminal GST; dsDNA, one strand shown. The essentials: as §1
Another assay concerns the target T3, ELK4 (Homo sapiens, UniProt P28324-2 1-405).
T3 sequence: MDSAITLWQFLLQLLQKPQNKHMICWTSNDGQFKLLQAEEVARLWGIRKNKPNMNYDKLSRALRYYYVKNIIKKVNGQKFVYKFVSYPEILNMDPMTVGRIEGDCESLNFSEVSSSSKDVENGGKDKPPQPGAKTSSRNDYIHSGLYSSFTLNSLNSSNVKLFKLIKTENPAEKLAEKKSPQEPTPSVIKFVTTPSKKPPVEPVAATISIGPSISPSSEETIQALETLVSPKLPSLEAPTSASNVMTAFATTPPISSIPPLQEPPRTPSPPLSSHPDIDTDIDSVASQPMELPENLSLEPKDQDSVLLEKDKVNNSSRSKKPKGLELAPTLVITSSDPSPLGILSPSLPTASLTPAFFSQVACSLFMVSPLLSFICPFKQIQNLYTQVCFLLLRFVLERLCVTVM
To be noted: protein: recombinant; tags: N-terminal GST; dsDNA, one strand shown. The essentials:
as §1

The next assay deals with T4, ETV2 (Homo sapiens, UniProt O00321 1-342).
T4 sequence: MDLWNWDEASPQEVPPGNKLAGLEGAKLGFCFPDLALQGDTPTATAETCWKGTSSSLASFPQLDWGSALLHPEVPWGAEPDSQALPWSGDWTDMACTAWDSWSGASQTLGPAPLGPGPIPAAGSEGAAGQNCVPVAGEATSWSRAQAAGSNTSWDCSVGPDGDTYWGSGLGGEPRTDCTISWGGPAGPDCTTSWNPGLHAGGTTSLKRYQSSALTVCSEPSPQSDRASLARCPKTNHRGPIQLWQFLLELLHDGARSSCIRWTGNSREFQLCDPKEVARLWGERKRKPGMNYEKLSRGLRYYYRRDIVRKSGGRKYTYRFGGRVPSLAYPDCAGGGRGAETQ
To be noted: protein: recombinant; tags: N-terminal GST; dsDNA, one strand shown. The essentials: as §1

For the next assay, the target named is T5, ELF3 (Homo sapiens, UniProt P78545 1-371).
T5 sequence: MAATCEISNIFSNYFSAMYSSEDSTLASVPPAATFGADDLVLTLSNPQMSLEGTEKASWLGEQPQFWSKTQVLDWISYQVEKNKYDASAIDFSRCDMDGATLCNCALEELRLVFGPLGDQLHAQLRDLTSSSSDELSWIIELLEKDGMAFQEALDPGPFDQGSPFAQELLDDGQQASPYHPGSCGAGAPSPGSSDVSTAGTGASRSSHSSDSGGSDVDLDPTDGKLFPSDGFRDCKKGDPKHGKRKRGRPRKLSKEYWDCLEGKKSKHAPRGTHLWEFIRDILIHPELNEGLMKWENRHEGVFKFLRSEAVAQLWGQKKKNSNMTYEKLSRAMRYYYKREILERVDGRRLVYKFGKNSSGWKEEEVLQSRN
To be noted: protein: recombinant; tags: N-terminal GST; dsDNA, one strand shown. The method, boiled down:
as §1

The target in the next assay is CRX (Homo sapiens, UniProt O43186 1-299). As to conditions: protein: recombinant; tags: N-terminal GST; dsDNA, one strand shown. The method, boiled down: as §1
For another assay, the target named is ETV1 (Homo sapiens, UniProt P50549 1-477). To be noted: protein: recombinant; tags: N-terminal GST; dsDNA, one strand shown. The method, boiled down: as §1
The next assay concerns the target T6, ERF (Homo sapiens, UniProt P50548 1-548).
T6 sequence: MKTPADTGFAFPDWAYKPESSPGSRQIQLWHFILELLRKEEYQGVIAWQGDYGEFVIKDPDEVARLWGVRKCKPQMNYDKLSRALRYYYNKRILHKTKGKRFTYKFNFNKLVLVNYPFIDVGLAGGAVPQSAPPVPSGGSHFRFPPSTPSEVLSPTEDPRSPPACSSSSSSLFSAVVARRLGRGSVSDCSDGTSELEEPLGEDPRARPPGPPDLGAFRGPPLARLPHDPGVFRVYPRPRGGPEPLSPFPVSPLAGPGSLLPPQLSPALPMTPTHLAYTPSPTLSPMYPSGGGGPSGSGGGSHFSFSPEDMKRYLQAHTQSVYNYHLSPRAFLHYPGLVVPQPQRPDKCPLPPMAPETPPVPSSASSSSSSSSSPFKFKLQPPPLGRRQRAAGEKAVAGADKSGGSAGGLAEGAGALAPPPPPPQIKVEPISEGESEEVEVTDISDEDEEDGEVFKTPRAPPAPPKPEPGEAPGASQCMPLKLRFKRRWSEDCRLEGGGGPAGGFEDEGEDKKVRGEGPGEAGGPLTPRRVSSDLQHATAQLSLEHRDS
As to conditions: protein: recombinant; tags: N-terminal GST; dsDNA, one strand shown. The essentials:
as §1

For another assay, the target named is T7, ETV3L (Homo sapiens, UniProt Q6ZN32 1-361).
T7 sequence: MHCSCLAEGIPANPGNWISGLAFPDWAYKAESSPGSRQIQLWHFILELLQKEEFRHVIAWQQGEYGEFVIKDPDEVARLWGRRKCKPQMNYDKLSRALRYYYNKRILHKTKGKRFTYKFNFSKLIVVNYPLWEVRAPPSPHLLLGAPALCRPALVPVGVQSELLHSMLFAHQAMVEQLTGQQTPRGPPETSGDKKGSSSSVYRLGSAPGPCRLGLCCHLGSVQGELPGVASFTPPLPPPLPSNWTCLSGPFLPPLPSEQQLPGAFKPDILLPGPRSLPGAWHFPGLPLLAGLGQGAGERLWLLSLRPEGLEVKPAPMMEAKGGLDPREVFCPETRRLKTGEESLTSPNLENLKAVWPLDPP
As to conditions: protein: recombinant; tags: N-terminal GST; dsDNA, one strand shown. The method, boiled down: as §1

Another assay deals with T8, ETS2 (Homo sapiens, UniProt P15036 1-469).
T8 sequence: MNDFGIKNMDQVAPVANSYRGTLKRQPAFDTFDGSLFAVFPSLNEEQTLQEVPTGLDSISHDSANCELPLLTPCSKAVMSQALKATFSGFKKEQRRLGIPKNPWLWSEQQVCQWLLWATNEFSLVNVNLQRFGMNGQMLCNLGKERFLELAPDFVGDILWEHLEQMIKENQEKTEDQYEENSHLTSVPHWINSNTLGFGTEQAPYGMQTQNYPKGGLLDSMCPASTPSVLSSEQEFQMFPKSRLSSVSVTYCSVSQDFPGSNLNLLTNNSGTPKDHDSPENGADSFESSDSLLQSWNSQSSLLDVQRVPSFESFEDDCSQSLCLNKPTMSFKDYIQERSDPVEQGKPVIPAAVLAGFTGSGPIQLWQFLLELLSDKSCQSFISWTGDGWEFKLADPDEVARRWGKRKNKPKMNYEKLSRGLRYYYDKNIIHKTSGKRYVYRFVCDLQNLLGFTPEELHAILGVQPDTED
To be noted: protein: recombinant; tags: N-terminal GST; dsDNA, one strand shown. The essentials:
as §1

A further assay concerns the target T9, SPDEF (Homo sapiens, UniProt O95238 1-335).
T9 sequence: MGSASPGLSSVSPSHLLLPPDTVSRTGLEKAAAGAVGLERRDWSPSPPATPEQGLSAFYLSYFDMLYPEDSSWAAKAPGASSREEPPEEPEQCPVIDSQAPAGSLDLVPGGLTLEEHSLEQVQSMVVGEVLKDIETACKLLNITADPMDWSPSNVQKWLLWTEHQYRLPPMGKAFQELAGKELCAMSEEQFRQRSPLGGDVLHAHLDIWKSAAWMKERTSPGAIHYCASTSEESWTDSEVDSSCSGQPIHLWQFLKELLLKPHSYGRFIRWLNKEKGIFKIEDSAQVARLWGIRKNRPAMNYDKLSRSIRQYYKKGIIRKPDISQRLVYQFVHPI
As to conditions: protein: recombinant; tags: N-terminal GST; dsDNA, one strand shown. The method, boiled down:
as §1

A further assay has as its target T10, ETV7 (Homo sapiens, UniProt Q9Y603 1-341).
T10 sequence: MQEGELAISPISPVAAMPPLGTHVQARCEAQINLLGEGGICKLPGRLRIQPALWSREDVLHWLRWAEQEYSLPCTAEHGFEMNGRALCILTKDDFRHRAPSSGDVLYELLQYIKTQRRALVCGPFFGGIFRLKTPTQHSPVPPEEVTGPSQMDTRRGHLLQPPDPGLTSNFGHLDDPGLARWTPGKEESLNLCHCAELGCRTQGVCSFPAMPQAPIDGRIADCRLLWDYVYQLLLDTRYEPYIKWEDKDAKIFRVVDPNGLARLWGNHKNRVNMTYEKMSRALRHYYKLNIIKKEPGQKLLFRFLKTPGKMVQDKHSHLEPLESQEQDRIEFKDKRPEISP
As to conditions: protein: recombinant; tags: N-terminal GST; dsDNA, one strand shown. The method, boiled down:
as §1

In the next assay the target is T11, ELF5 (Homo sapiens, UniProt Q9UKW6-2 1-255).
T11 sequence: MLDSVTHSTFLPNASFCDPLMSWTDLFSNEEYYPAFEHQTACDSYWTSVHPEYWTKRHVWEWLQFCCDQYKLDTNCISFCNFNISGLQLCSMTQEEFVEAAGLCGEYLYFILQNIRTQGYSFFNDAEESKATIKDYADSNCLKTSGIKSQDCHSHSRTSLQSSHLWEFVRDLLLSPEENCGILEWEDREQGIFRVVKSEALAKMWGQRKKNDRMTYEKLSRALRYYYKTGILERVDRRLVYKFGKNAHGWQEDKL
As to conditions: protein: recombinant; tags: N-terminal GST; dsDNA, one strand shown. The essentials: as §1

The target of another assay is T12, ETV3 (Homo sapiens, UniProt P41162-2 1-143).
T12 sequence: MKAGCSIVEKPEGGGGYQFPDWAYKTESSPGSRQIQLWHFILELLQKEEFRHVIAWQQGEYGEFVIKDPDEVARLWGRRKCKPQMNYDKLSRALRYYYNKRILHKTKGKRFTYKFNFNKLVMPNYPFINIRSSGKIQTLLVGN
To be noted: protein: recombinant; tags: N-terminal GST; dsDNA, one strand shown. The method, boiled down: as §1

The next assay addresses ETV6 (Homo sapiens, UniProt P41212 1-452). To be noted: protein: recombinant; tags: N-terminal GST; dsDNA, one strand shown. The method, boiled down: as §1

Sequence of HSF1 (Q00613 whole entry): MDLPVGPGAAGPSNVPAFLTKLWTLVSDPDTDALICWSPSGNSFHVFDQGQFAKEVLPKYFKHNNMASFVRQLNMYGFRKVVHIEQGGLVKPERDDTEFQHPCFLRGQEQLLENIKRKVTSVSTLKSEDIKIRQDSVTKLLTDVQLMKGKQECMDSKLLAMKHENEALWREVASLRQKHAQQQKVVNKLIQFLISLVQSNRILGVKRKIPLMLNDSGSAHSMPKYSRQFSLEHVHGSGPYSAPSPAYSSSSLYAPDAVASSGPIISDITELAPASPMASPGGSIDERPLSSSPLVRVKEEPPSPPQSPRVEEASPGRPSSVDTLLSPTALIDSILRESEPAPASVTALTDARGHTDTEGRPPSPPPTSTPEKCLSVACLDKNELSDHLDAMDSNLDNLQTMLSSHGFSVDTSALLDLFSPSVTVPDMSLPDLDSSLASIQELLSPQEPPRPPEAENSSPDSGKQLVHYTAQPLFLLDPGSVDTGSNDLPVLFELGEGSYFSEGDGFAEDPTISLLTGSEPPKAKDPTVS
Sequence of CRX (O43186 whole entry): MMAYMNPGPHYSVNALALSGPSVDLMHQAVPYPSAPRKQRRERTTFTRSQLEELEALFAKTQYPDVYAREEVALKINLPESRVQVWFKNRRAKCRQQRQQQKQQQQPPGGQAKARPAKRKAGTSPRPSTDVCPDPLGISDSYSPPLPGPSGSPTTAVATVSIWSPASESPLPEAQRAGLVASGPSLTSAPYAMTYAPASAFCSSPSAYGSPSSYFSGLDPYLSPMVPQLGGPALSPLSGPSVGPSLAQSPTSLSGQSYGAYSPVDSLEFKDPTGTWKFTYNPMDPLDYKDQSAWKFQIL
Sequence of ETV5 (P41161 whole entry): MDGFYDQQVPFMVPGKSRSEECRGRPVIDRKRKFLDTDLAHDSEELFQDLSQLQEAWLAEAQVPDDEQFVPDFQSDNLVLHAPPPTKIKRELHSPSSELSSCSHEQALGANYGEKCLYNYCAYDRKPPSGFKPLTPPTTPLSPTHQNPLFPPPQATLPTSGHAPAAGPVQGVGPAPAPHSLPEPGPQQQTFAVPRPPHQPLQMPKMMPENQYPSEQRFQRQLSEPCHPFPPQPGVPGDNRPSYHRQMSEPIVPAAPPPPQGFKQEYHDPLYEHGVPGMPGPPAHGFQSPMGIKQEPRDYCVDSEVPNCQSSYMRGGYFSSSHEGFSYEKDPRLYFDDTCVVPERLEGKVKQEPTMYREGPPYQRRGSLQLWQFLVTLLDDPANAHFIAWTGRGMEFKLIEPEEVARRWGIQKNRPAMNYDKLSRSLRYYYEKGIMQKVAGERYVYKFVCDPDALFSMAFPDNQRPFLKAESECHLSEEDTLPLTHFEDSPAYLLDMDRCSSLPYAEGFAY
Sequence of ETV6 (P41212 whole entry): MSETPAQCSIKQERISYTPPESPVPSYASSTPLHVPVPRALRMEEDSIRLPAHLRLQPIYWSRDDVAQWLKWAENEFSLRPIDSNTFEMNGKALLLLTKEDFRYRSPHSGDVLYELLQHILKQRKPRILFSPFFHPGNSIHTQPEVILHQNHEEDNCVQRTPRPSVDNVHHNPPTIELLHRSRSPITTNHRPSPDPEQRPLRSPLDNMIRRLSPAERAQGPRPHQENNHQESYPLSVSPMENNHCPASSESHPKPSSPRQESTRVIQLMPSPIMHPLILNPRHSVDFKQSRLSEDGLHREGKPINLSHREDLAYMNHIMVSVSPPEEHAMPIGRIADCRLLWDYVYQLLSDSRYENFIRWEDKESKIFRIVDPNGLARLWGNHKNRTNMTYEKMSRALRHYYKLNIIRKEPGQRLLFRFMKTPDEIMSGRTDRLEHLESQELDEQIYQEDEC
Sequence of ELF4 (Q99607 whole entry): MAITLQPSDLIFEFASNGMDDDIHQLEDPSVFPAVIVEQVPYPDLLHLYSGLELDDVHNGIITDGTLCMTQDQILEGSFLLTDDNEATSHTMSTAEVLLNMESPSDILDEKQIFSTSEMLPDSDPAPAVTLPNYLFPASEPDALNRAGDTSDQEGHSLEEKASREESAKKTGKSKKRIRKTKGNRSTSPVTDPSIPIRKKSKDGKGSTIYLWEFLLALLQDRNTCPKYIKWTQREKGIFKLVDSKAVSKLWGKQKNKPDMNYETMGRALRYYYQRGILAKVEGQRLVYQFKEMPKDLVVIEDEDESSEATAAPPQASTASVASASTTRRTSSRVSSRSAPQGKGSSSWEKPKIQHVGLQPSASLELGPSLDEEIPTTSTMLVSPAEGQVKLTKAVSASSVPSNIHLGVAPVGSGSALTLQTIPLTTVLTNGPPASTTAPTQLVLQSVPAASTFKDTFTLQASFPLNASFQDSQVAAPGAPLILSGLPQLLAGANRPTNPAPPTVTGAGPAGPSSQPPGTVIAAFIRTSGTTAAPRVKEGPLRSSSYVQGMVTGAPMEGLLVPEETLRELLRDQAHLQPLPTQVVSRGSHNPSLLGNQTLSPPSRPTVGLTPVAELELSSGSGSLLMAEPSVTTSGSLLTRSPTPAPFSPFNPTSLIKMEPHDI
Sequence of ETV1 (P50549 whole entry): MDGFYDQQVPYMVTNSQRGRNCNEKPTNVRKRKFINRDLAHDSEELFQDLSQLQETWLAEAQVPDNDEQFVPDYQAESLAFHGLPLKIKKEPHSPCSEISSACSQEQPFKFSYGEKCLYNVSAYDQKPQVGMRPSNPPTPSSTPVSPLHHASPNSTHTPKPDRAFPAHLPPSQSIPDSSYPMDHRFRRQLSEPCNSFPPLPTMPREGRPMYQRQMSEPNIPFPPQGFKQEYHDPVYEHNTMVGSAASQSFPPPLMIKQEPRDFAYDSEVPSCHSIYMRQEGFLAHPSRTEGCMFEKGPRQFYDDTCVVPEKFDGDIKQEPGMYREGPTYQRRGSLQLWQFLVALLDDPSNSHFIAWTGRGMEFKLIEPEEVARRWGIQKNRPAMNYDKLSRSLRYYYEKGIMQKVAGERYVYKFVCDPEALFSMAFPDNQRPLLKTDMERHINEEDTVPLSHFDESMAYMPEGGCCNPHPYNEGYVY

Regarding TACGAC, the binding signal was 1.28 fold enrichment (6-mer frequency, TF over GST control) with FEV; 1.18 fold enrichment (6-mer frequency, TF over GST control) in the assay with ETV5; 1.14 fold enrichment (6-mer frequency, TF over GST control) with HSF1; 1.22 fold enrichment (6-mer frequency, TF over GST control) with SPIC; 1.34 fold enrichment (6-mer frequency, TF over GST control) in the assay with ELF4; 1.3 fold enrichment (6-mer frequency, TF over GST control) with ELK4. Also, the binding signal with ETV2 is 1.51 fold enrichment (6-mer frequency, TF over GST control); with ELF3 it was 1.31 fold enrichment (6-mer frequency, TF over GST control); with CRX, 1.25 fold enrichment (6-mer frequency, TF over GST control); with ETV1, 1.37 fold enrichment (6-mer frequency, TF over GST control); in the assay with ERF it was 1.18 fold enrichment (6-mer frequency, TF over GST control); with ETV3L it was 1.22 fold enrichment (6-mer frequency, TF over GST control). In addition, the binding signal with ETS2 was 1.27 fold enrichment (6-mer frequency, TF over GST control); in the assay with SPDEF, 1.48 fold enrichment (6-mer frequency, TF over GST control); with ETV7, 1.18 fold enrichment (6-mer frequency, TF over GST control); with ELF5, 1.29 fold enrichment (6-mer frequency, TF over GST control); in the assay with ETV3, 1.33 fold enrichment (6-mer frequency, TF over GST control); in the assay with ETV6, 1.29 fold enrichment (6-mer frequency, TF over GST control).
